Among the data in PubChem BioAssay AID1814 (Broad Institute, 2009) are activity score values, retold here.

Out of some 300,000 compounds screened, about 22,000 (7.3%) were called active. Inconclusive results (about 2%) are left out. Rule as the data show it: active = activity score below about -60%; inconclusive = mostly about -28% to -61%; inactive = positive scores. The entries come from a sample that favours actives as a whole.

The test is described as follows: Activators working through SNCA 5'UTR binding (MLPCN) (AID 1814). Particulars: alpha-synuclein 5'UTR reporter, activators screen; stronger effect = lower value; tested at 7.5 µM.
In the case of `COc1ccc(-c2csc(NC3OC(=O)c4ccccc43)n2)cc1` (centres undefined), the activity score is -114% (active).

As to `CC(C)c1ccc(NC(=S)NC2CC3C=CC2C3)cc1` (centres undefined), the activity score is -134% (active).

Regarding `Cc1c(C)c2cc3c4c(oc3c(C)c2oc1=O)CCCC4`, the activity score is -61.9% (active).

Regarding `COc1cccc(C(=O)NNC(=O)c2cccc(F)c2)c1`, the activity score was -79.5% (active).

As for `C=C(C)CSc1nc(N)c2c3c(sc2n1)CCC3`, the activity score was -152% (active).

Take `Cc1cc(C)c2nc(NC(=O)C3CCCO3)sc2c1` (centres undefined): the activity score is -107% (active).

As to `CN1C(=O)/C(=C\c2cc(Br)cs2)c2ccccc21`, the activity score is -188% (active).

As for `Cc1ccccc1-n1c(C)cc(/C=C2\NC(=O)NC2=O)c1C`, the activity score was -131% (active).

Take `Nc1nonc1-c1noc(-c2ccc(Br)o2)n1`: the activity score was -80.6% (active).

Regarding `CCc1ccc(NC(=O)Nc2ccncc2)cc1`, the activity score was -76.8% (active).

Take `CCOc1ccc(/C(O)=C2\C(=O)C(=O)N(c3ccc(OC)cc3)C2c2ccccc2[N+](=O)[O-])cc1` (centres undefined): the activity score was -69.2% (active).

For the compound `Cc1ccc(NC(=O)Nc2nnc(-c3ccncc3)s2)cc1`, the activity score is -68% (active).

In the case of `CCOc1ccc(C(=O)Nc2cc(OC)ccc2OC)cc1`, the activity score was -88.9% (active).

`CC1CCN(c2ccc(-c3ccc(NC(=O)c4ccco4)cc3)nn2)CC1`: the activity score was -144% (active).

With `O=C(/C=C/c1ccc(Cl)c([N+](=O)[O-])c1)c1ccc(O)cc1`, the activity score is -156% (active).

Regarding `COc1cc(/C=C(\C#N)c2nc3ccccc3[nH]2)ccc1O`, the activity score is -152% (active).

With `CCn1nccc1C(=O)Nc1ccc(Cl)c(Cl)c1`, the activity score was -89.2% (active).

Turning to `Cc1ccc(-n2c(C)cc(/C=C(\C#N)C(=O)NCC3CCCO3)c2C)cc1` (centres undefined), the activity score is -133% (active).

Turning to `O=C(c1ccc2ccccc2n1)N1CCN(c2ccccc2Cl)CC1`, the activity score was -142% (active).

With `COc1ccc(C(C#N)Nc2ccc(C)cc2)cc1` (centres undefined), the activity score was -61.8% (active).

`COc1ccc2oc(C(=O)NCc3ccco3)c(C)c2c1`: the activity score is -92.6% (active).

`COc1ccccc1C1C2=C(COC2=O)Nc2cc3c(cc21)OCO3` (centres undefined): the activity score is 98.1% (inactive).

In the case of `CC(=O)Nc1ccc(NC(=O)COc2ccc(S(=O)(=O)NC(C)c3ccccc3)cc2)cc1` (centres undefined), the activity score was -147% (active).

In the case of `CC(C)n1cnc2c(Nc3cccc(Cl)c3)nc(N(CCO)CCCO)nc21`, the activity score is 64.7% (inactive).

In the case of `Cc1c(C(=O)N2CCCc3ccccc32)oc2ccccc12`, the activity score was -96.2% (active).

In the case of `CCOc1ccc(NC(=O)Nc2cc(C)ccc2OC)cc1`, the activity score is -78.4% (active).

As for `CCn1c(SCC(=O)Nc2cccc(F)c2)nnc1-c1cc2cc(Br)ccc2o1`, the activity score was -71.9% (active).

In the case of `COc1ccc(Nc2cc(C)nc(-n3nc(C)cc3C)n2)cc1`, the activity score was 92.8% (inactive).

On to `Cc1cc(C(=O)COC(=O)CNC(=O)c2ccc(F)cc2)c(C)n1Cc1ccco1`, for which the activity score is -113% (active).

Turning to `Cc1cc(NC(=O)c2ccc(F)cc2)ccc1NC(=O)c1ccco1`, the activity score was -63.3% (active).

As for `CCCNC(=O)c1c(Cl)cnn1-c1ccc(C)cc1`, the activity score was -137% (active).

Consider `Cc1cccc(NC(=S)NC(=O)c2ccc(Br)o2)c1`, for which the activity score is -131% (active).

Turning to `COc1ccc2nc(Nc3nc4cc5c(cc4s3)OCCO5)sc2c1`, the activity score is -103% (active).

Turning to `CCNc1nc(-c2cc3ccccc3o2)cs1`, the activity score was -187% (active).

Consider `COc1cccc(/C=C/c2ccc3ccccc3n2)c1OC(C)=O`, for which the activity score is 83.1% (inactive).

Take `COc1ccc(-n2nnnc2-c2nc3ccccc3s2)cc1`: the activity score is -77.3% (active).

Turning to `COc1ccc(C2=NOC(COC(=O)c3ccc4ccccc4n3)C2)cc1` (centres undefined), the activity score is -68.4% (active).

`Clc1cccc(Cl)c1Cn1nnc(-c2cccs2)n1`: the activity score is -162% (active).

As for `CC(=O)c1sc(N/N=C/c2ccc(C(C)C)cc2)nc1C`, the activity score was -149% (active).

Consider `CCC(NC(=O)c1cc(COc2ccc(F)c(F)c2)on1)c1ccncc1` (centres undefined), for which the activity score is -78.1% (active).

With `Cc1ccc(-c2csc(NC(=O)c3cccs3)n2)cc1`, the activity score was -239% (active).

On to `COC(=O)Nc1nc2ccc(Sc3ccccc3)cc2[nH]1`, for which the activity score is 59.2% (inactive).

As to `COc1cc(/C=C(\C#N)c2nc3c(s2)CC(C)CC3)ccc1O` (centres undefined), the activity score is -208% (active).

Turning to `CCC(=O)/C(=C(/O)c1ccccc1)c1nc2ccccc2[nH]1`, the activity score is -69% (active).

`O=C(Cc1cccs1)NCc1cccc(C(F)(F)F)c1`: the activity score was -110% (active).

In the case of `COc1ccc(-n2nc(C(=O)NCC(=O)N3CCN(c4ccccc4OC)CC3)c3ccccc3c2=O)c(OC)c1`, the activity score is -64% (active).

With `Cc1ccc(OCc2nc3ccccc3n2C)cc1`, the activity score is -109% (active).

For `CS(=O)(=O)C1=NN2C(=N)/C(=C\c3ccc(OCCOc4ccccc4)cc3)C(=O)N=C2S1`, the activity score was -73.6% (active).

For `COc1cccc(/C=C/C(=O)Nc2ccc3c(c2)OCCO3)c1`, the activity score is -94% (active).

Regarding `CCOc1ccc2nc(N(CCCN(C)C)C(=O)c3ccc(C(=O)c4ccccc4)cc3)sc2c1`, the activity score was 90.2% (inactive).

As for `CCOc1ccc(NC(=O)CCNC(=O)c2ccc(Br)cc2)cc1`, the activity score is -69.9% (active).

For the compound `NC(=O)CSc1nnc(NC(=O)c2ccc3ccccc3c2)s1`, the activity score is -88.3% (active).

With `COc1cc(CNc2ncn[nH]2)ccc1OCc1ccccc1C`, the activity score is -65.6% (active).

As for `Fc1ccc2nc(Nc3nc4c(s3)CCCC4)sc2c1`, the activity score is -206% (active).

In the case of `O=C(Nc1cccc([N+](=O)[O-])c1)N1CCc2ccccc2C1`, the activity score is -99.5% (active).

For `CCCCc1ccc(NC(=S)N2CCCC(CO)C2)cc1` (centres undefined), the activity score is -107% (active).

Regarding `O=C(Nc1ccccc1)c1ccccc1NC(=O)C(F)(F)F`, the activity score was -85.9% (active).

As for `Cn1c(COc2ccc(Cl)cc2)nc2ccccc2c1=O`, the activity score was -91.8% (active).

Consider `O=c1[nH]c(/C=C/c2cccc(Br)c2)nc2ccccc12`, for which the activity score was -125% (active).

With `COc1ccc(-c2cn3cccnc3n2)cc1`, the activity score was -75.4% (active).

`NC(=O)c1c(NC(=O)c2ccccc2)sc2c1CCCC2`: the activity score was -148% (active).

With `COC(=O)c1ccc(NCC(=O)c2ccccc2)cc1`, the activity score was -123% (active).

On to `C=CCN(C(=O)Nc1ccc2c(c1)nc(C)n2C)c1ccccc1`, for which the activity score was -71.4% (active).

As for `O=C(Nc1cccc(-c2nnc(-c3ccccc3)o2)c1)C1CCCO1` (centres undefined), the activity score was -126% (active).
